Compound activity: PubChem BioAssay, several laboratories
Hits are enriched below; roughly 1.7% of the tested compounds scored in any of these assays.
Cardio protect = cardioprotection against H2O2-induced cell death, primary screen, uHTS, H9c2 cells, ATPLite luminescence. protection from H2O2 cell death, % at 20 µM. H9c2 cardiomyocytes, H2O2 injury protection, 2 h. 0.63% of 360,000 active. AID 588492, 2011;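 active means compounds giving at least 50% protection of heart cells from peroxide-induced death in the single-dose screen, raw or plate-pattern-corrected value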
ARNT TACC3 PPI = disruptors of ARNT/TACC3 protein interaction, primary screen, biochemical, AlphaScreen, single concentration; inhibition, % at 9.99 µM; AlphaScreen His-ARNT PAS-B/GST-TACC3 binding, luminescence; TACC3 fragment carries E629A point mutation; AID 623870, 2012; 0.66% of 390,000 active;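 active means mean inhibition of replicates at least 50% and at least half of replicates each reaching 50%; inconclusive means half or more replicates reach 50% but mean below 50%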
N-glyco inh = increase of ERlucT glycosylation luciferase signal, primary screen, N-linked glycosylation inhibitor project, D54 ERlucT cells, luminescence, set 2 | D54 ERlucT glycosylation luciferase reporter, 24 h; percent of 100 nM tunicamycin response | reporter increase, % at 12.5 µM | 0.23% of 360,000 active;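 active means mean luciferase reporter signal, scaled so untreated is 0 and the glycosylation-blocking control 100, at or above a set limit in every replicate; inconclusive means mean reaches the limit but not every replicate does; inactive means mean below the limit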;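 further: luciferase carries N-glycosylation sites so blocking glycosylation raises the light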
aDG glyco act = activators of alpha-DG glycosylation, primary screen, uHTS, Pro5-aDG cells, AlphaScreen; AID 624168, 2012; 0.22% of 360,000 active; activation, % at 10 µM; alpha-DG glycosylation AlphaScreen (IIH6); 0% Pro5, 100% B10-LARGE cell signal;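 active means activation of at least 8% versus controls, or a plate z-score of at least 8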;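 further: Pro5 are CHO cells carrying HIG-tagged alpha-DG that lacks glycosylation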
Vif inh = HIV Vif self-association inhibitors, primary screen, imaging, HEK293T, single point. HEK293T cells, Vif self-association by quenched fluorescence, 24 h. inhibition, % at 7.49 µM. 0.35% of 340,000 active. AID 602346, 2012; in the data active means inhibition above about 50%, passing the limit was not always enough; inconclusive means no clear call, values can overlap the other calls; inactive means below about 31%
Hits are given with their value; – = inactive; ? = inconclusive; · = no result given.

SMILES | Cardio protect | ARNT TACC3 PPI | N-glyco inh | aDG glyco act | Vif inh
Cc1ccc(Nc2nc(N)nc(CN3CCN(Cc4ccc5c(c4)OCO5)CC3)n2)cc1Cl | – | – | – | – | –
C#CCOCCOCCOCCNc1nc(N2CCN(C(=O)CCCCCCCCCCNC(=O)[C@H](CCCCN)n3cc(CCO)nn3)CC2)nc(N2CCN(C(=O)CCCCCCCCCCNC(=O)[C@H](CCCN=C(N)N)n3cc(C[C@@H](C)CC)nn3)CC2)n1 | – | – | – | – | 72
COc1ccccc1NC(=O)N[C@H]1CC[C@H](CC(=O)N[C@H](C)c2ccccc2)O[C@H]1CO | · | – | · | · | ·
O=C(Nc1nnc(-c2cccnc2)o1)c1ccccc1Cl | – | – | – | – | –
CC1(C)CC(NCCN2CCN(C3=CC(=C(C#N)C#N)CC(C)(C)C3)CC2)=CC(=C(C#N)C#N)C1 | 56 | – | – | – | –
c1ccc2c(c1)nc(Nc1ccc3c(c1)OCO3)c1nnnn12 | 55.5 | – | – | – | –
Cc1sc2nc(-c3ccccn3)[nH]c(=O)c2c1-c1ccccc1 | – | 79.4 | – | – | –
COc1ccc(N=Cc2ccccc2O)cc1 | – | – | – | – | –
Cc1[nH]n(C(N)=S)c(=O)c1N=Nc1cccc(C(F)(F)F)c1 | – | – | – | – | –
Cc1ccc(-c2n[nH]c(=O)c3ccccc23)cc1S(=O)(=O)Nc1ccccc1 | 83.2 | – | – | – | –
C/C=C/c1ccc(OCCCNC)c(OC)c1 | – | – | – | – | –
O=C(c1ccccc1)c1ccc(C(=O)O)c(C(=O)O)c1 | – | – | – | – | –
COc1ccc(O)c(/C=N/NC(=O)c2c(C)nnn2-c2nonc2N)c1 | 55 | – | – | – | –
Cc1ccc(Cn2c(C)c(C(=O)NCc3cccs3)sc2=O)cc1 | – | · | – | – | –
CCCCCCSc1ccc([C@H]2N[C@@](Cc3ccccc3)(C(=O)OC)[C@H]3C(=O)N(C)C(=O)[C@@H]23)cc1 | 77.4 | – | – | – | –
COc1ccc(/C=C\C(=O)NCC(=O)N/N=C/c2cccc(OC)c2O)cc1 | – | – | – | – | –
C/C=C/c1cnc2c(c1)C(=O)N([C@H](C)CO)C[C@H](C)[C@@H](CN(C)S(=O)(=O)c1cn(C)cn1)O2 | · | – | · | · | ·
COc1ccc2cc3cc(C(=O)NCCc4ccc(OC)c(OC)c4)oc3nc2c1 | 87 | – | – | – | –
CCOC(=O)c1cnc(-n2nc(C)cc2C)nc1NCCc1ccccc1 | 60.9 | – | – | – | –
COc1ccc(CCNC(=O)CCS(=O)(=O)c2ccc3c(c2)CCN3C(C)=O)cc1OC | – | · | – | – | –
O=C(NNC(=O)c1ccc[nH]1)Nc1cccc(C(F)(F)F)c1 | – | – | – | – | –
CC(C(=O)NC1CCCC1)N(C(=O)Cn1nnc(-c2ccc(F)cc2)n1)c1ccccc1F (configuration not stated) | 64 | – | – | – | –
CN1C(=O)c2cc(NC(=O)c3cnccn3)ccc2OC[C@H]2O[C@@H](CC(=O)N[C@@H]3CCN(Cc4ccccc4)C3)CC[C@H]21 | · | – | · | · | ·
COc1cccc(C(=O)Nc2ccc3c(c2)C(=O)c2ccccc2C3=O)c1 | – | · | 34 | – | –
O=c1[nH]nc(Cc2ccccc2)c2ccccc12 | 64.3 | – | – | – | –
SMILES | Cardio protect | ARNT TACC3 PPI | N-glyco inh | aDG glyco act | Vif inh
O=C(C=Cc1ccccn1)c1ccccc1 | – | – | – | – | 70
CN(C)c1ccc(N=C/C=C2\N(C)c3ccccc3C2(C)C)cc1 | – | – | – | – | –
C/C(=N\NC(=O)C1CCCN(S(=O)(=O)c2ccccc2)C1)c1ccccn1 (configuration not stated) | – | 53.0 | – | – | –
CO[C@@H]1CN(C)C(=O)c2ccc(NC(=O)Nc3ccccc3)cc2OC[C@H](C)N(C(=O)CN(C)C)C[C@@H]1C | · | – | · | · | ·
O=C(C[C@@H]1C[C@@H]2c3cc(NC(=O)CC4CC4)ccc3O[C@@H]2[C@@H](CO)O1)NCc1ccc(Cl)cc1 | · | – | · | · | ·
COc1cc2c(cc1OC)/C(=C/C(=O)c1cccc([N+](=O)[O-])c1)NCC2 | – | – | – | – | –
CCC1(CC)NC(=O)N(CC(=O)OCC(=O)Nc2ccccc2[N+](=O)[O-])C1=O | 70 | – | – | – | –
COc1ccc(/C(C)=N/NC(=O)CNC(=O)c2cccnc2)cc1 | – | – | – | – | –
Cc1ccc(NC(=O)COc2ccc(N(C)C(=O)C(C)(C)C)cc2)cc1S(=O)(=O)N1CCCCC1 | – | · | – | 4.6 | ·
O=C(C[C@@H]1CC[C@@H]2[C@H](COC[C@@H](O)CN2C(=O)c2ccccn2)O1)N1CCN(c2ccccc2)CC1 | · | – | · | · | ·
Cc1cc(NS(=O)(=O)c2ccc(Nc3nc(-c4sc(N)nc4C)cs3)cc2)no1 | – | 61.7 | – | – | ·
O=C(Nc1ccc(Oc2c(F)c(F)c(F)c(F)c2F)cc1)OC1CCN2Cc3ccccc3N=C12 (configuration not stated) | – | – | 29.4 | – | –
O=C1CC(c2ccccc2)CC(O)=C1C=Nc1ccccc1Cl (configuration not stated) | – | – | – | – | –
Cc1cc2[nH]c(=O)c3ccccc3n2n1 | 77 | – | – | – | –
CCOC(=O)c1cnc(SC)nc1Oc1cccc(NC(=O)c2cccc(Cl)c2Cl)c1 | 71.2 | – | – | – | –
CC(C)NC(=O)N(C)C[C@H]1Oc2ncc(C#Cc3ccccc3F)cc2C(=O)N([C@H](C)CO)C[C@@H]1C | · | – | · | · | ·
CC(=O)NC(Cc1ccccc1F)C(=O)NC1CCN(C(=O)c2cnccn2)CC1 (configuration not stated) | – | – | – | – | 54.7
COC(C(=O)N/N=C(\C)c1ccc(O)cc1)c1ccccc1 (configuration not stated) | – | – | – | – | –
O=C(NC(=S)NNC(=O)c1ccccc1O)c1cccc([N+](=O)[O-])c1 | – | 77.3 | – | – | –
O=C1CNc2ccc(C(=O)N3CCN(c4ccccn4)CC3)cc2N1 | – | – | – | – | –
O=c1[nH]nc(Cc2ccc([N+](=O)[O-])cc2)c2ccccc12 | 64.2 | – | – | – | –
COc1ccc2c(c1)oc(=O)c1cc(OC)ccc12 | – | – | – | – | –
Cc1ccc(S(=O)(=O)CC(=O)Nc2nnc(C(C)C)s2)cc1 | – | – | – | – | 58.4
CCCC(=O)Nc1ccc2c(c1)C(=O)N(C)[C@@H]1CC[C@@H](CC(=O)NCc3ccccc3)O[C@@H]1CO2 | · | – | · | · | ·
CCCNC(=O)Nc1ccc2c(c1)OC[C@@H](C)N(C(=O)c1ccccc1F)C[C@H](C)[C@H](OC)CN(C)C2=O | · | – | · | · | ·
O=C(O)c1cccnc1Cl | – | – | – | – | –
C=CCc1cccc(/C=N/NC(=O)C[n+]2ccccc2)c1O | – | 80 | – | – | –
